Most compounds without a hit are left out; they make up all but 5.2% or so of the library.
CendR NRP1 mod = modulators of CendR peptide binding to NRP-1, primary screen, biochemical, fluorescence polarization, uHTS; FAM-RPARPAR peptide binding to NRP-1; inhibition, % at 25 µM; hit rate 0.85% among 360,000;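 active = inhibition or corrected inhibition above about 18%, plus a signal ratio from 0.5 to 1.5, limit read from the data, passing the limit was not always enough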
Target sequence (O14786 whole entry, looked up): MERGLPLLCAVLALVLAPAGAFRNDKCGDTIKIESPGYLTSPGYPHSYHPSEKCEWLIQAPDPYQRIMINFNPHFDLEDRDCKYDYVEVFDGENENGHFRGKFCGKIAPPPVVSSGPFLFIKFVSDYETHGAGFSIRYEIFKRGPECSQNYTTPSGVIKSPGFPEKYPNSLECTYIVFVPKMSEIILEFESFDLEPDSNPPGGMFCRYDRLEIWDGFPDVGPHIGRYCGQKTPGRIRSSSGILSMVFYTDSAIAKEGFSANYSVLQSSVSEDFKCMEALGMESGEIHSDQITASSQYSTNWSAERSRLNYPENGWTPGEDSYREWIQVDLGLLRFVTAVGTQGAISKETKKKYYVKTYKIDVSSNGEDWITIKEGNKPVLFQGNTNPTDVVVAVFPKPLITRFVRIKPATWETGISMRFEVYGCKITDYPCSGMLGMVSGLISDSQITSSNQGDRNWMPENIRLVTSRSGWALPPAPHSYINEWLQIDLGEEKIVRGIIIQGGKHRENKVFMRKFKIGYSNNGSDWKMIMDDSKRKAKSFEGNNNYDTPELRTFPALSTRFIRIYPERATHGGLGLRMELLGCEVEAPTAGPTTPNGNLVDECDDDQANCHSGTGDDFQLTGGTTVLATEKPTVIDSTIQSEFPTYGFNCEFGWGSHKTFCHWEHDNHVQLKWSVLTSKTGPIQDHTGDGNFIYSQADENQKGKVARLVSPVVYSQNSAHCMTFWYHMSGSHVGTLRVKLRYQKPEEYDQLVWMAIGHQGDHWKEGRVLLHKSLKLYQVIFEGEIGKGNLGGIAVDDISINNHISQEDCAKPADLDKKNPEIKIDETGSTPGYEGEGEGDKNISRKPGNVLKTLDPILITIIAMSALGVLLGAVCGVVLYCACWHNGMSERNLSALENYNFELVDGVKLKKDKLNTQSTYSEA
Yeast superoxide = reduction of superoxide in aged yeast, primary screen, HTS; S. cerevisiae aged cells, superoxide DHE fluorescence; active compounds read low; superoxide response (% of plate mean), % at 10 µM; hit rate 0.18% among 330,000;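 active = superoxide response under a set limit, about three screen SD below normal, cut at about 65% in these data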;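 also: yeast aged for seven days with compound at 30 °C before DHE staining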
M18AAP inhibitor = PfM18AAP inhibitors, malaria aminopeptidase, primary screen, biochemical, QFRET, recombinant enzyme; H-Glu-NHMec fluorogenic cleavage; inhibition, % at 7.35 µM; hit rate 1.2% among 290,000; AID 1822, 2009;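 active = inhibition above the campaign mean inhibition over all tested compounds plus 3 SD, cut at about 28% in these data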
APOBEC3G inh = APOBEC3G DNA deaminase inhibitors, primary screen, biochemical, fluorescence, single-stranded DNA substrate, uHTS; recombinant A3G, ssDNA deamination FAM/TAMRA fluorescence; hit rate 0.28% among 330,000; inhibition, % at 20 µM; AID 493012, 2011; DNA dC->dU-editing enzyme APOBEC-3G (Homo sapiens), Q9HC16;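 active = inhibition of at least 40% at 20 µM, with no more than 30% in the related APOBEC3A deaminase screen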
ALR inh = inhibitors of human ALR sulfhydryl oxidase, primary screen, biochemical, H2O2 detection, HRP-luminol luminescence, single point; purified ALR, DTT oxidation; inhibition, % (test concentration not listed); hit rate 3.8% among 290,000; AID 485317, 2010;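 active = mean replicate inhibition above about 79%, with every replicate also reaching it, limit read from the data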
A3A deaminase = APOBEC3A ssDNA deaminase inhibitors, primary screen, selectivity assay for APOBEC3G inhibitor project, biochemical, FAM/TAMRA oligo cleavage fluorescence. recombinant A3A, FAM/TAMRA ssDNA deamination fluorescence. inhibition, % at 20 µM. hit rate 0.41% among 330,000;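 active = at least 40% inhibition at 20 µM here, with at most 30% in a related deaminase screen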
A number is an active result; i = inactive; nt = no result given.

SMILES	CendR NRP1 mod	Yeast superoxide	M18AAP inhibitor	APOBEC3G inh	ALR inh	A3A deaminase
Cc1ccc(N2C(=O)C3CCCN3C2=S)cc1 (stereo not drawn)	i	i	i	i	i	i
O=C(COC(=O)CC1CC2CCC1C2)Nc1ccc(F)cc1Cl (stereo not drawn)	i	i	nt	i	i	i
Cc1[nH]c2ccccc2c1/C=N/NC(=O)Cc1cccs1	i	i	i	i	93.9	i
CC1(C)CC(=O)C(C(N)=NC(=O)c2ccccc2)=C(O)C1	i	i	i	i	i	i
CN(CC(=O)Nc1ccc(N2CCOCC2)cc1)C(=O)CC(c1ccccc1)c1ccccc1	i	i	i	i	nt	i
Cc1cc2occ(CC(=O)NCc3cccs3)c2cc1C(C)C	i	i	i	i	i	i
CCCCn1c(SCC(=O)Nc2cccc(OC)c2)nc2ccc(N3CCOCC3)cc2c1=O	i	i	i	i	99.1	i
CC(=O)Oc1ccc2nc(-c3ccc(Br)o3)oc(=O)c2c1	i	i	i	i	80	i
S=C(N/N=C/c1ccc(Br)cc1)N1CCCCC1	i	i	i	i	i	i
O=c1c2cc3c(cc2[nH]c(=S)n1C1CCN(Cc2ccccc2)CC1)OCO3	i	i	i	i	93	i
CCOC(=O)c1c2c(n(-c3ccc(OC)cc3)c1C)C(=O)C(=O)c1ccccc1-2	34	nt	nt	nt	nt	nt
Cc1ccc2c(CC(=O)Nc3sccc3C(N)=O)coc2c1	i	i	i	i	85	i
Cc1cc(C)n2nc(Nc3ccccc3)cc2n1	i	i	i	i	i	i
O=C(Nc1cccc(S(=O)(=O)N2CCOCC2)c1)C1=NN(c2ccccc2)C(=O)CC1	27	i	i	i	i	i
Cc1nc2ccc(S(=O)(=O)N3CCCCC3)cc2s1	i	i	i	i	i	i
O=C(O)CC/C(=N\Nc1ccccc1[N+](=O)[O-])c1cccs1	i	i	i	i	98	i
Cc1cc(C)c(S(=O)(=O)c2cccc(Cl)c2)c(Cl)n1	33	i	i	i	i	i
Cn1ccnc1/C(=N\NC(=O)c1ccccc1)c1cccc([N+](=O)[O-])c1	i	i	i	i	95.5	i
COc1ccc(CNC(=O)C(C)Sc2nc3ccccc3c(=O)n2CCCN2CCOCC2)cc1 (stereo not drawn)	i	i	i	i	nt	i
CCn1cc(C(=O)NCc2cccs2)c(=O)c2ccc(C)nc21	27.8	i	i	i	nt	i
CCOc1ccc2c(c1)n(CO)c(=S)n2CO	i	i	i	i	99.8	i
Nc1cnccc1C(=O)O	i	i	i	i	i	i
COC(=O)Cc1ccc(NC(=S)Nc2ccc(N3CCOCC3)cc2)cc1	i	i	i	i	89	i
O=C1NC(=S)NC1=Cc1ccco1	i	nt	nt	nt	nt	nt
CC(=O)NC(c1cccc(F)c1)c1nc(-c2cccc(C(=O)O)c2)cs1 (stereo not drawn)	i	nt	nt	nt	nt	nt
SMILES	CendR NRP1 mod	Yeast superoxide	M18AAP inhibitor	APOBEC3G inh	ALR inh	A3A deaminase
O=C(CN1CCN(c2ccc(F)cc2)CC1)Nc1ccc2c(c1)OCCO2	i	i	i	i	i	i
CCN(CC)CCCNC(=O)C1c2ccccc2C(=O)N1Cc1ccc(C)cc1 (stereo not drawn)	18.8	i	i	i	i	i
CCOc1cc(/C=C/c2ccc3cccc([N+](=O)[O-])c3n2)ccc1OCC(=O)N(C)C	i	i	i	i	i	i
Cc1c(Cl)c(C(=O)NNC(=S)Nc2ccccc2)nn1C	i	i	i	i	91.5	i
COc1cc(/C=N/NC(=O)CNc2n[nH]c(=O)[nH]c2=O)ccc1O	i	i	i	i	98	i
COc1cc2[nH]c3ccccc3c2cc1C	i	i	nt	i	81	i
CCCc1cc(Nc2ccc(C)cc2)n2ncnc2n1	i	i	i	i	i	i
N#Cc1c(-c2ccccc2)cc(-c2cccs2)nc1SCC(=O)O	i	i	i	i	99	i
COc1ccc(C(=O)N/N=C/c2sc(N3CCOCC3)nc2-c2ccccc2)cc1OC	i	i	i	i	i	i
Cc1cc(C)nc(NS(=O)(=O)c2ccc(NC(=O)Cc3ccccc3F)cc2)n1	i	i	i	i	99	i
CCCCNC(=O)[C@@H]1CCCN1S(=O)(=O)c1cccc2cccnc12	33	i	nt	i	i	i
COc1ccc(N2CCN(S(=O)(=O)CCNC(=O)c3cccs3)CC2)cc1	i	i	nt	i	i	i
C[C@H](CO)N1C[C@H](C)[C@H](CN(C)S(=O)(=O)c2ccc3c(c2)OCCCO3)OCc2cnnn2CCCC1=O	i	nt	nt	nt	nt	nt
COc1ccccc1N1CCN(C(=O)c2cccc(N3C(=O)NC4CC3(C)Oc3c(OC)cccc34)c2)CC1 (stereo not drawn)	i	i	i	i	i	i
N#CCCn1c(SCC(=O)Nc2ccc(N3CCOCC3)cc2)nc2ccccc21	i	i	i	i	98.8	i
Cc1ccc(CN2C(=O)c3ccccc3C2C(=O)NCC2CCCO2)cc1 (stereo not drawn)	i	i	i	i	i	i
CCCCCOc1ccc(CSC(=N)N)cc1[N+](=O)[O-]	i	i	i	i	99	i
S=c1[nH]nc(-c2cccnc2)n1/N=C/c1ccc(Br)s1	i	i	i	i	i	i
CN1CCN(C2CC(=O)N(Cc3ccc(N4CCCC4=O)cc3)C2=O)CC1 (stereo not drawn)	i	i	i	i	i	i
CCCC(=O)N(CCN(Cc1ccccc1)C(=O)CCC)Cc1ccccc1	i	i	i	i	i	i
N#CC1=C(SCC(=O)Nc2ccc(C(=O)O)cc2)NC(=O)CC1c1ccco1 (stereo not drawn)	i	i	i	i	98.3	i
Cn1c(=O)[nH]c(=O)c2c1nc(N1CCN(c3cccc(Cl)c3)CC1)n2CCCc1ccccc1	nt	nt	i	nt	nt	nt
Cc1[nH]c2ccccc2c1/C=N/NC(N)=S	i	i	i	i	nt	i
COc1ccc(N/N=C(/N=Nc2nc(C)cc(=O)[nH]2)c2ccccc2)cc1	44	i	i	i	i	i
NS(=O)(=O)c1ccc(N/N=C/c2ccc(O)c(O)c2O)c([N+](=O)[O-])c1	i	nt	50.0	nt	nt	nt
c1ccc2c(c1)OCC(c1nnc3n1-c1ccccc1SC3)O2 (stereo not drawn)	45	i	i	i	i	i
CC(C)Nc1ccc(Nc2ccnc3cc4ccccc4cc23)cc1	i	i	i	i	99	i
S=C1NC2=C(CCC/C2=C\c2ccccc2)C(c2ccccc2)N1 (stereo not drawn)	i	i	i	i	i	i
CCOC(=O)Cc1c(C)nc2cc(C)nn2c1C	i	i	i	i	i	i
CC1(C)CC2CC(C)(CN2Cc2c(O)ccc3ccccc23)C1 (stereo not drawn)	i	i	i	i	95	i

Bioassay records: PubChem, several laboratories
